Source: PubChem (National Center for Advancing Translational Sciences (NCATS))
D2 antag: HTS Assay for Allosteric Antagonists of the Human D2 Dopamine Receptor: Primary Screen for Antagonists; D(2) dopamine receptor (Homo sapiens), P14416; HEK293 TREx D2 cells, calcium flux, dopamine EC80; inhibition, % at 10 µM; 340,000 tested, 2% active; in the data active means inhibition above about 30%; inactive means below that, where a call was filed
Target sequence (P14416 whole entry, looked up): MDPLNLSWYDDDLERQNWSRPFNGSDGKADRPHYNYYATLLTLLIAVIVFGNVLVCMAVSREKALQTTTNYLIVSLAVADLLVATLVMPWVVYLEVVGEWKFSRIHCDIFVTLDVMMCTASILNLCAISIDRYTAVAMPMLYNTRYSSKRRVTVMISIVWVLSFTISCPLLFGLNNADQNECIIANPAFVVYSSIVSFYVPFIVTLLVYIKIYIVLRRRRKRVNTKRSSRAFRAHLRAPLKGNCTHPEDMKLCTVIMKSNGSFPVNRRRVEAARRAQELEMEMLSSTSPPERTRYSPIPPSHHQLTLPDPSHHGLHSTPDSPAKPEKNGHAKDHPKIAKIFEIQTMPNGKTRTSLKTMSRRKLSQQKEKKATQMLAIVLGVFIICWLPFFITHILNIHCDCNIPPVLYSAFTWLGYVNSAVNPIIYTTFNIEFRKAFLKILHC
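Cells plated overnight at 30 C with tetracycline; no-wash calcium dye, 30–90 min RT; 10 s baseline; compound pinned; 180 s read; EC80 dopamine added; another 180 s read.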
D2 ag-1: HTS Assay for Allosteric Agonists of the Human D2 Dopamine Receptor: Primary Screen for Agonists. 340,000 tested, 0.53% active. D(2) dopamine receptor (Homo sapiens), P14416. HEK293 T-REx D2 cells, calcium flux agonist mode. activation, % at 2 µM. AID 485358, 2010;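 active means activation over 3 SD above normal in the single-dose calcium agonist read, cut at about 30% in these data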
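Agonism is scored from calcium flux in a force-coupled, inducible HEK293 cell line expressing D2, read kinetically for 180 s after compound addition against dopamine controls.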
D2 ag-2: Beta-Arrestin HTS for Positive Allosteric Modulators of the Human D2 Dopamine Receptor: Agonists; DiscoveRx PathHunter D2 beta-arrestin, luminescence, 90 min; 100% = 57 uM dopamine signal; 360,000 tested, 0.084% active; D(2) dopamine receptor (Homo sapiens), P14416; activation, % (concentration not given with the values); AID 624465, 2012; in the data active means activation above about 40%; inconclusive means between about 15% and that limit
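DiscoveRx PathHunter D2 beta-arrestin cells (2,100/well) attached overnight, then compound-stimulated 90 min at 37 C in HBSS/10 mM HEPES/0.1% Tween-20 buffer; beta-galactosidase complementation read by luminescence after 1 h at ambient temperature. Dopamine 57 uM final (EC100) as control.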
D2 PAM-1: Beta-Arrestin HTS for Positive Allosteric Modulators of the Human D2 Dopamine Receptor: Potentiators. 360,000 tested, 0.23% active. DiscoveRx D2 beta-arrestin cells, luminescence, 90 min; 100% = 57 uM dopamine signal. potentiation, % (no concentration beside the values); in the data active means potentiation above about 50%; inconclusive means mostly about 30% to 49%
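PathHunter beta-arrestin assay in DiscoveRx D2 cells. Compounds were added with an EC20 of dopamine (50 nM final) for 90 min at 37 deg C. Luminescence was read 1 h after detection reagent, with 57 uM dopamine as the EC100 control.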
D2 PAM-2: HTS Assay for Positive Allosteric Modulators of the Human D2 Dopamine Receptor: Primary Screen for Potentiators | D(2) dopamine receptor (Homo sapiens), P14416 | HEK293 T-REx D2, calcium flux, EC20 dopamine potentiation | potentiation, % at 10 µM | 340,000 tested, 0.34% active | AID 485347, 2010;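 active means potentiation over 3 SD above the plate norm, cut at about 30% in these data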
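Potentiation of an EC20 dopamine calcium response measured kinetically over 180 s, after a preceding 180 s compound-only read flagging agonists. Cells: inducible Hek293 Trex D2 line, 4000/well, cultured overnight at 30 C before dye loading.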
Numbers stand for hits; n = inactive; u = inconclusive; x = no result shown. Compounds with a hit are over-represented: about 2.4% of the library has one in this group of screens.

SMILES	D2 antag	D2 ag-1	D2 ag-2	D2 PAM-1	D2 PAM-2
COc1cccc(CNC(=O)c2ccc(-n3c(C)cc4c3CCCC4)cc2)c1	x	n	x	x	n
COC(=O)CC1COc2ccccc2N1C(=O)c1ccc(C(C)(C)C)cc1 (stereo not given)	n	33	u	59	n
Cc1oc(-c2ccc(C(=O)NCc3ccccc3F)cc2)nc1COc1ccccc1	x	n	x	x	n
Cc1ccc(CCNC(=O)CCSCc2ccccc2Cl)cc1	x	n	x	x	n
COC(=O)[C@@H]1[C@H]2C[C@H]3c4[nH]c5ccccc5c4CCN3C[C@@H]2CC[C@@H]1O	58	n	n	n	n
COc1ccc(COc2ccccc2C(=O)NCc2ccccc2)cc1F	41	n	n	n	n
COc1ccc(CCC(=O)NC2CC(=O)N(c3ccc(F)cc3)C2)cc1 (stereo not given)	x	n	x	x	n
COc1ccc(F)cc1S(=O)(=O)NCC(c1ccco1)S(=O)(=O)c1ccc(F)cc1 (stereo not given)	x	n	x	x	n
O=C(NCc1ccco1)c1ccc2c(c1)C(=O)c1ccccc1-2	30	n	n	n	n
COc1ccc2c(c1)C=C(CN1CCC(CO)(CCc3ccccc3)CC1)CO2	31	n	n	n	n
CCN1CCc2nc(NC(=O)c3ccccc3)sc2C1	n	n	n	n	n
CCOc1ccc(NC(=O)C2CCN(S(=O)(=O)c3cccs3)CC2)cc1	n	n	n	n	32.0
COc1ccccc1C(=O)Oc1cc(N)n(S(=O)(=O)c2ccc(C)cc2)n1	n	n	n	n	n
CCOC(=O)c1ccccc1NC(=O)CSc1ncc2c(n1)-c1ccccc1N(CC)S2(=O)=O	x	n	x	x	n
COc1ccccc1NC(=O)/C(C#N)=C/c1c(C)nn(-c2ccc(F)cc2)c1Cl	n	31.7	n	n	n
Cc1ccc2occ(CC(=O)N(Cc3ccc(Cl)cc3)C3CCS(=O)(=O)C3)c2c1 (stereo not given)	x	x	x	x	n
COc1ccc(C(O)(CCC(C)C)C(CN2CCOCC2)c2ccc(Cl)cc2)cc1 (stereo not given)	n	n	n	n	41
COc1cc(NC(=O)CCn2c(-c3ccccc3)cc(C(C)=O)c2C)cc(OC)c1	x	n	x	x	n
COc1ccc(C(C(=O)NCC2CCCO2)N(C(=O)CNC(=O)c2ccco2)c2ccc(C)c(C)c2)cc1OC (stereo not given)	n	n	n	n	n
CCOc1cc(/C=N/Nc2nc(-c3cccc(S(=O)(=O)N4CCCC4)c3)cs2)ccc1O	n	n	u	118.7	n
CC(C)(C)OC(=O)N1CCC(c2c(C(=O)NCCCN3CCc4ccccc4C3)cnn2-c2ccccc2)CC1	x	n	x	x	n
Cc1cc(N2CCN(C(c3ccccc3)c3ccc(Cl)cc3)CC2)n2ncnc2n1 (stereo not given)	31	n	n	n	n
COc1ccc(S(=O)(=O)O/N=C2\CCSc3ccc(C)cc32)cc1	n	n	n	72	n
CC(C)(C)OC(=O)NCCCCCc1nnc(SCc2ccccc2)o1	36	n	n	n	n
COC(=O)c1ccc(NC(=O)CSc2nc(=O)[nH]c3c2CCCC3)cc1	x	n	x	x	x
SMILES	D2 antag	D2 ag-1	D2 ag-2	D2 PAM-1	D2 PAM-2
Cc1cc(C)c2c(n1)nn1c(NCCCN(C)C)cc(C)nc21	n	n	n	n	34
COc1ccc(CN2CCC(=O)N([C@H](CO)c3ccccc3)CC2)cc1	52.5	n	n	n	n
COCCn1c(C)cc(/C=C(\C#N)C(=O)OC(C)C(=O)Nc2ccc(NC(C)=O)cc2)c1C (stereo not given)	33	n	n	n	n
Cc1ccccc1C(C(=O)NC1CCCC1)N(C(=O)CNC(=O)c1ccco1)c1cccnc1 (stereo not given)	50.8	n	x	x	n
Cc1ccc2[nH]c(=O)c(CN(Cc3ccco3)C(=O)c3ccncc3)cc2c1	n	n	n	n	n
COc1ccccc1CN1CC(C(=O)N2CCN(c3ccc(F)cc3)CC2)CC1=O (stereo not given)	n	n	n	n	32
CN1C(=O)/C(=C/c2ccc(OCc3ccc(F)cc3)cc2)N(C)C1=S	x	x	n	n	x
CCOC(=O)c1c(S(=O)(=O)NCC(=O)Nc2cccc(SC)c2)c(C)n(C)c1C	x	n	x	x	n
CC[C@@H](C(=O)[C@@H](C)[C@@H](O)[C@H](C)[C@@H]1O[C@@H]([C@@H](CC)C(=O)O)CC[C@@H]1C)[C@H]1O[C@]2(C=C[C@@H](O)[C@]3(CC[C@@](C)([C@H]4CC[C@](O)(CC)[C@H](C)O4)O3)O2)[C@H](C)C[C@@H]1C	x	x	n	64.4	x
CSCCC(NC(=O)c1ccc(Cl)cc1)C(=O)OCC(C)=O (stereo not given)	32	n	n	n	n
Cn1c(=O)n(CCCOc2ccc(Br)cc2)c2ccccc21	32	n	n	n	n
Cc1nc2nncn2c(NCc2ccc(Cl)cc2)c1C	x	n	x	x	n
O=C(O)c1ccccc1-c1nc2ccccc2[nH]1	n	n	n	n	n
CC(NC(=O)c1ccccc1F)c1nnc(SCC(=O)Nc2nccs2)n1C (stereo not given)	n	n	n	n	40.5
COc1ccccc1N1CCN(c2nc(-c3ccc(C)cc3)nc3ccccc23)CC1	x	n	x	x	n
Cn1nccc1/C=C(/C#N)S(=O)(=O)c1ccccc1	31	n	n	n	n
CN1CCN(C(=O)c2ccccc2NC(=O)c2ccccc2Br)CC1	n	n	n	n	n
Cc1ccc(-c2nnc(N(C)C(=O)c3cccnc3)s2)cn1	n	n	n	n	n
COC(=O)C1CCN(S(=O)(=O)c2cc3c4c(c2)C(C)C(=O)N4CCC3)CC1 (stereo not given)	x	n	x	x	n
Cc1csc2nc(-c3cccc(NC(=O)C(C)C)c3)cn12	x	x	x	x	n
Cc1ccc(S(=O)(=O)n2ccc3cccnc32)cc1	37	n	n	n	n
Cc1ccccc1C(=O)n1nc(-c2ccco2)nc1NCc1cccs1	x	n	x	x	n
COc1ccc(C(=O)C[n+]2cccc(C)c2C)cc1[N+](=O)[O-]	59	n	n	n	n
Cc1c(C#N)c(N)c(C(=O)c2ccccc2)n1Cc1ccccc1	n	n	n	n	n
COc1cc(NC(=O)N2c3ccccc3Sc3ccccc32)c(C(=O)O)cc1OC	n	n	50	n	n
OCCC1CN(Cc2ccc(F)cc2Cl)CCN1CCc1ccccc1 (stereo not given)	n	n	n	n	n
COc1ccc(CNC(=O)CSc2nnc(C)c3c(C)n(-c4ccccc4)nc23)c(OC)c1	x	x	x	x	n
CCCn1c(SCC(=O)N2c3ccccc3CC2C)nnc1-c1ccco1 (stereo not given)	n	n	n	n	43
